# Source: PubChem BioAssay (NCI)
# “And” between values parts separate entries of the source, which are not always exact repeats. Equal values may be shown once. About 79,000 compounds went through this panel and 15% of them were active in at least one assay; those are over-represented in the sample as a whole. Some compounds were tested as several samples or in several runs, with calls that do not always agree. The source made the active and inactive calls. Cut-off read from the data, not from the text of the source: active = growth inhibition above about 70%; inactive = the rest.
# Key:
# [1] = NCI Yeast Anticancer Drug Screen. Data for the rad50 strain (AID 155);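 note: 0% = growth of vehicle-only cultures of the same strain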; settings: S. cerevisiae rad50 strain growth inhibition, stronger effect = higher value
# In short: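 Readout: growth inhibition relative to vehicle-treated cultures. Compound exposure was carried out in a genetically defined yeast strain deficient in DNA damage repair.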
# [2] = NCI Yeast Anticancer Drug Screen. Data for the mec2-1 strain (AID 157); settings: S. cerevisiae mec2-1 strain, stronger effect = higher value
# In short: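 Each compound was tested on mec2-1 yeast, a strain altered in DNA damage repair or cell cycle control. Growth inhibition is reported relative to vehicle.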
# [3] = NCI Yeast Anticancer Drug Screen. Data for the cln2 rad14 strain (AID 165);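 note: 0% = growth equal to vehicle treated cultures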; settings: S. cerevisiae cln2 rad14 strain, stronger effect = higher value
# In short: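 Test compounds were added to cln2 rad14 yeast cultures; inhibition of growth was then determined by comparison with vehicle treatment.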
# [4] = NCI Yeast Anticancer Drug Screen. Data for the bub3 strain (AID 167); settings: S. cerevisiae bub3 mutant strain, stronger effect = higher value
# In short: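 Readout: yeast growth inhibition, expressed relative to vehicle-only wells. The test organism is a mutant strain from a panel with lesions in DNA repair or checkpoint genes.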
# [5] = NCI Yeast Anticancer Drug Screen. Data for the mlh1 rad18 strain (AID 175); settings: S. cerevisiae mlh1 rad18 strain growth inhibition, stronger effect = higher value
# In short: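 Inhibition values reflect reduced growth of mutant yeast versus vehicle-treated controls following compound exposure; the mutations affect DNA damage repair.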
# [6] = NCI Yeast Anticancer Drug Screen. Data for the sgs1 mgt1 strain (AID 161);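 note: 0% = growth of cultures given vehicle only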; settings: S. cerevisiae sgs1 mgt1 strain, stronger effect = higher value
# In short: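 Genetically altered yeast, compound exposure, growth inhibition relative to vehicle.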
# [7] = NCI Yeast Anticancer Drug Screen. Data for the wt2 strain (AID 169);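 note: 0% = growth of vehicle-treated yeast cultures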; settings: S. cerevisiae wt2 strain growth inhibition, stronger effect = higher value
# In short: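 The panel's yeast strains carry defined changes in DNA repair or cell cycle genes. Each strain is grown with compound, and growth loss is scored relative to vehicle.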
# [8] = at 5.0 µM (retest, dose inferred, filed as 0.5)
# [9] = at 50.0 µM (retest, dose inferred, filed as 5.0)
smiles,measurement,setting,value
CCSSC(=Nc1ccccc1)OCC(C)C,growth inhibition,[1]; [8],17% (inactive)
same,growth inhibition,[1]; [9],91% (active)
same,growth inhibition,[1]; at 50.0 µM,62% (inactive)
same,growth inhibition,[2]; [8],18% (inactive)
same,growth inhibition,[2]; [9],70% (active)
same,growth inhibition,[2]; at 50.0 µM,80.4% (active)
same,growth inhibition,[3]; [8],50% (inactive)
same,growth inhibition,[3]; [9],92% (active)
same,growth inhibition,[3]; at 50.0 µM,30.8% (inactive)
same,growth inhibition,[4]; [8],52% (inactive)
same,growth inhibition,[4]; [9],97% (active)
same,growth inhibition,[4]; at 50.0 µM,84.4% (active)
same,growth inhibition,[5]; [8],23% (inactive)
same,growth inhibition,[5]; [9],82% (active)
same,growth inhibition,[5]; at 50.0 µM,80% (active)
CCCCCCCCCCCCN,growth inhibition,[1]; [8],71% (active)
same,growth inhibition,[1]; [9],99% (active)
same,growth inhibition,[1]; at 50.0 µM,77.5% (active)
same,growth inhibition,[2]; [8],65% (inactive)
same,growth inhibition,[2]; [9],99% (active)
same,growth inhibition,[2]; at 50.0 µM,45% (inactive)
same,growth inhibition,[6]; [8],-4% (inactive)
same,growth inhibition,[6]; [9],98% (active)
same,growth inhibition,[6]; at 50.0 µM,81.8% (active)
same,growth inhibition,[4]; [8],56% (inactive)
same,growth inhibition,[4]; [9],98% (active)
same,growth inhibition,[4]; at 50.0 µM,79.7% (active)
same,growth inhibition,[7]; at 1.2 µM,-14% (inactive)
same,growth inhibition,[7]; at 3.7 µM,-21% (inactive)
same,growth inhibition,[7]; at 11.0 µM,-9% (inactive)
same,growth inhibition,[7]; at 33.0 µM,-5% (inactive)
same,growth inhibition,[7]; at 100.0 µM,97% (active)
same,growth inhibition,[5]; [8],70% (active)
same,growth inhibition,[5]; [9],100% (active)
same,growth inhibition,[5]; at 50.0 µM,72.2% (active)
O=C1C=C(c2c(O)ccc3ccccc23)c2ccccc2C1=O,growth inhibition,[1]; [8],48% (inactive) and 29% (inactive)
same,growth inhibition,[1]; [9],98% (active)
same,growth inhibition,[1]; at 50.0 µM,98.9% (active) and 85.8% (active)
same,growth inhibition,[2]; [8],73% (active) and 21% (inactive)
same,growth inhibition,[2]; [9],99% (active) and 98% (active)
same,growth inhibition,[2]; at 50.0 µM,98.8% (active) and 85% (active)
same,growth inhibition,[6]; [8],80% (active) and 40% (inactive)
same,growth inhibition,[6]; [9],98% (active)
same,growth inhibition,[6]; at 50.0 µM,84.8% (active) and 89.8% (active)
same,growth inhibition,[3]; [8],59% (inactive) and 36% (inactive)
same,growth inhibition,[3]; [9],99% (active) and 98% (active)
same,growth inhibition,[3]; at 50.0 µM,98.7% (active) and 89.3% (active)
same,growth inhibition,[5]; [8],94% (active) and 73% (active)
same,growth inhibition,[5]; [9],98% (active) and 97% (active)
same,growth inhibition,[5]; at 50.0 µM,98.7% (active) and 90.2% (active)
OC1C(O)C(O)C(O)C(O)C1O (stereo unspecified),growth inhibition,[4]; at 50.0 µM,0.4% (inactive) [middle of 5 runs]
same,growth inhibition,[5]; at 50.0 µM,4.3% (inactive) [middle of 5 runs]
Nc1ncnc2c(C3OC(CO)C(O)C3O)scc12 (stereo unspecified),growth inhibition,[2]; [8],12% (inactive)
same,growth inhibition,[2]; [9],40% (inactive)
same,growth inhibition,[2]; at 50.0 µM,26.4% (inactive)
same,growth inhibition,[6]; [8],7% (inactive)
same,growth inhibition,[6]; [9],42% (inactive)
same,growth inhibition,[6]; at 50.0 µM,39.4% (inactive)
same,growth inhibition,[3]; [8],21% (inactive)
same,growth inhibition,[3]; [9],5% (inactive)
same,growth inhibition,[3]; at 50.0 µM,30.9% (inactive)
same,growth inhibition,[4]; [8],-21% (inactive)
same,growth inhibition,[4]; [9],30% (inactive)
same,growth inhibition,[4]; at 50.0 µM,47.6% (inactive)
same,growth inhibition,[5]; [8],14% (inactive)
same,growth inhibition,[5]; [9],63% (inactive)
same,growth inhibition,[5]; at 50.0 µM,39.4% (inactive)
COc1cccc2c1C(=O)c1c(O)c3c(c(O)c1C2=O)C[C@@](O)(C(C)=O)C[C@@H]3OC1CC(N)C(O)C(C)O1 (stereo partly specified),growth inhibition,[1]; [8],32% (inactive)
same,growth inhibition,[1]; [9],91% (active)
same,growth inhibition,[2]; [8],-11% (inactive)
same,growth inhibition,[2]; [9],90% (active)
same,growth inhibition,[6]; [8],8% (inactive)
same,growth inhibition,[6]; [9],93% (active)
same,growth inhibition,[3]; [8],23% (inactive)
same,growth inhibition,[3]; [9],85% (active)
same,growth inhibition,[4]; [8],7% (inactive)
same,growth inhibition,[4]; [9],93% (active)
same,growth inhibition,[5]; [8],7% (inactive)
same,growth inhibition,[5]; [9],88% (active)
CCCCCCCCCCSC(=N)N,growth inhibition,[1]; [8],-141% (inactive) and 19% (inactive)
same,growth inhibition,[1]; [9],82% (active) and 91% (active)
same,growth inhibition,[1]; at 50.0 µM,52.9% (inactive) and 95.7% (active)
same,growth inhibition,[6]; [8],-54% (inactive) and 22% (inactive)
same,growth inhibition,[6]; [9],90% (active) and 95% (active)
same,growth inhibition,[6]; at 50.0 µM,52.5% (inactive) and 96.5% (active)
same,growth inhibition,[3]; [8],-50% (inactive) and 8% (inactive)
same,growth inhibition,[3]; [9],49% (inactive) and 62% (inactive)
same,growth inhibition,[3]; at 50.0 µM,57.5% (inactive) and 57.2% (inactive)
same,growth inhibition,[4]; [8],-47% (inactive) and 22% (inactive)
same,growth inhibition,[4]; [9],84% (active) and 92% (active)
same,growth inhibition,[4]; at 50.0 µM,52.5% (inactive) and 94.3% (active)
same,growth inhibition,[5]; [8],-134% (inactive) and 1% (inactive)
same,growth inhibition,[5]; [9],79% (active) and 90% (active)
same,growth inhibition,[5]; at 50.0 µM,52% (inactive) and 92.1% (active)
COc1cccc2c1C(=O)c1c(O)c3c(c(O)c1C2=O)CC(O)(C(C)=O)CC3OC1CC(N)C(O)C(C)O1 (stereo unspecified),growth inhibition,[1]; [8],25% (inactive)
same,growth inhibition,[1]; [9],40% (inactive)
same,growth inhibition,[2]; [8],12% (inactive)
same,growth inhibition,[2]; [9],21% (inactive)
same,growth inhibition,[6]; [8],20% (inactive)
same,growth inhibition,[6]; [9],29% (inactive)
same,growth inhibition,[3]; [8],14% (inactive)
same,growth inhibition,[3]; [9],9% (inactive)
same,growth inhibition,[4]; [8],36% (inactive)
same,growth inhibition,[4]; [9],40% (inactive)
same,growth inhibition,[5]; [8],23% (inactive)
same,growth inhibition,[5]; [9],28% (inactive)
C[N+]1(Cc2ccc(Cl)c(Cl)c2)CCCC1C1CCCN(Cc2ccc(Cl)c(Cl)c2)C1 (stereo unspecified),growth inhibition,[2]; [8],-2% (inactive)
same,growth inhibition,[2]; [9],59% (inactive)
same,growth inhibition,[2]; at 50.0 µM,-3.95% (inactive) and 3.6% (inactive)
same,growth inhibition,[6]; [8],3% (inactive)
same,growth inhibition,[6]; [9],80% (active)
same,growth inhibition,[6]; at 50.0 µM,5.3% (inactive) and 14% (inactive)
same,growth inhibition,[3]; [8],-11% (inactive)
same,growth inhibition,[3]; [9],27% (inactive)
same,growth inhibition,[3]; at 50.0 µM,-15.3% (inactive) and 42.5% (inactive)
same,growth inhibition,[4]; [8],-1% (inactive)
same,growth inhibition,[4]; [9],61% (inactive)
same,growth inhibition,[4]; at 50.0 µM,22.2% (inactive) and 15.3% (inactive)
same,growth inhibition,[5]; [8],-2% (inactive)
same,growth inhibition,[5]; [9],76% (active)
same,growth inhibition,[5]; at 50.0 µM,29.1% (inactive) and 48.3% (inactive)
